Laboratory results: ChEMBL document CHEMBL3988442, “University of Dundee, Small-Polar-MMV Screening Library” (2021)
The whole screen tested about 38,000 compounds, of which about 1,200 (3.2%) showed an effect of 50% or more. The median lay at about -58%. The sample holds strong results, similar compounds and a random draw of the others, so the mix is not that of the screen.

system: Plasmodium falciparum; test: Calibr Malaria Delayed Death Assay SOP; type: functional, organism-based; set-up: scale not given: in the data most compounds retested in dose-response had high values; details: concentration 4.99e-06 (unit not given; other assays of the set use mol/L)

Row | Compound | Percent Effect
1 | O=C(NCC(c1cccs1)N1CCOCC1)c1ccc(F)cc1Cl (centres undefined) | -47.97%
2 | CCc1nc(C2CCCN2CC(=O)Nc2cc(C)nn2C)no1 (centres undefined) | -146.1%
3 | COCCn1c2c(ccc1=O)CCN(C(=O)NC1CC1)CC2 | -102.5%
4 | CN1CCN(Cc2ccccc2CNC(=O)c2cc(Br)ccc2F)CC1 | 76.59%
5 | CC(C)(C)C(=O)NCc1nccn1CCc1ccccc1 | 10.03%
6 | O=C(O)C(F)(F)F.O=S(=O)(C1CC1)N1CCc2ncnc(N3CCCC3)c2CC1 | -107.1%
7 | CN1CCN(c2ccc(F)cc2C(N)=O)CC1 | -109.6%
8 | CCC(C)N(Cc1c[nH]c(C)n1)Cc1ccccc1Cl (centres undefined) | 47.84%
9 | O=C(CO)N1C[C@H]2CN(Cc3cccc(F)c3)C(=O)[C@H]2C1 | -121.2%
10 | Cc1cc(C)c(N(CC(O)CNCc2ccco2)S(C)(=O)=O)c(C)c1.O=C(O)c1ccccc1 (centres undefined) | 59.67%
11 | Cc1ncc(CNC(C)(C)CO)c2cc(C(=O)c3ccc(Br)cc3)oc12 | 36.54%
12 | CN1CC(c2ccccc2)CC2(CCN(Cc3ncc[nH]3)CC2)C1 (centres undefined) | 82.67%
13 | Cc1cccc(-n2ncc3c(=O)n(CCN4CCCCC4)cnc32)c1C | -32.3%
14 | C[C@H]1C[C@@H]2CCN(C(=O)c3cnccn3)C[C@H]2O1 | -123.8%
15 | C1CCC(c2nc3c(c(N4CCN5CCCC5C4)n2)CCNCC3)C1 (centres undefined) | 77.28%
16 | NCC1Cc2cccc(-c3ccc(O)c(F)c3)c2O1 (centres undefined) | 82.73%
17 | c1nc(N2CCc3[nH]cnc3C2)c2cc[nH]c2n1 | -49.27%
18 | CNS(=O)(=O)c1cccc(C(C)NCc2ccncc2)c1 (centres undefined) | -55.25%
19 | CCn1ccc(NS(=O)(=O)c2cccc(COC)c2)n1 | -78.42%
20 | CCN(CC)C(=O)c1c(Cl)cnn1CC | -101.8%
21 | O=C(Nc1ccccn1)C1CCN(Cc2cc3c(cc2O)OCO3)CC1 | -119.6%
22 | COc1cc(F)ccc1C(C(=O)O)N(C)CCN1CCOCC1 (centres undefined) | 79.89%
23 | O=C(c1cnn2c1OCCC2)N1CCN(C(=O)C2CCCO2)CC1 (centres undefined) | -54.26%

Row | Compound | Percent Effect
24 | Cl.Clc1cccnc1OC1CCNCC1 | 7.245%
25 | Cc1cccnc1[C@H](C)NC(=O)c1cccc(CC2CCNCC2)c1 | 7.759%
26 | Cc1noc(C)c1CN1CCCCC1CCc1ccc(O)cc1 (centres undefined) | 50.08%
27 | Cc1ccc2c(c1)C(NC(C)C)CC21CCNCC1.Cl (centres undefined) | -48.62%
28 | COC[C@H]1CN(CC2CC2)C(=O)[C@@H]2CCN(Cc3ccoc3)CC[C@H]12.O=C(O)C(F)(F)F | -86.79%
29 | CC(=O)NCCOc1cccc(Br)c1 | -82.47%
30 | FC1(F)CCN(Cc2ccncc2)CC12CCN(c1cccnc1)C2.O=C(O)C(F)(F)F.O=C(O)C(F)(F)F.O=C(O)C(F)(F)F (centres undefined) | 15.13%
31 | CCN1CCC(CNC(=O)NCc2cc(-c3ccc(C)cc3)no2)C1 (centres undefined) | -139.2%
32 | Cc1cccc(OC2CCN(S(=O)(=O)Cc3cccc(F)c3)CC2)n1 | -131.9%
33 | O=C1CC2(CCN(CCCO)CC2)CN1Cc1ccc(F)c(F)c1 | -28.18%
34 | Cn1cc(CN2CCS(=O)(=O)C(C)(C)C2)cn1 | -18.08%
35 | COc1ccc(C)nc1NC(=O)CCc1c(C)nn(C)c1C | -87.92%
36 | CCc1nc(CN(C)C2CCN(CCCOc3ccccc3)C2)no1 (centres undefined) | -2.481%
37 | CN(Cc1nc2ccsc2c(=O)[nH]1)C[C@@H]1CCCN2CCCC[C@H]12 | -24.21%
38 | CCOCCN1CCN(CC(O)c2cc(Cl)ccc2Cl)CC1 (centres undefined) | 77.57%
39 | O=C(CCNCc1cccc2c1OCCCO2)NC1CCCC1 | 12.04%
40 | Cc1cccc(C(C(=O)NCC2(O)CCCCC2)N(C)C)c1 (centres undefined) | -49.85%
41 | CO[C@@H]1CCN(c2ncccn2)[C@H]1Cc1ccccc1 | -224.1%
42 | Cc1noc(C)c1CN1C[C@H](OCC2CC2)[C@H]2COC[C@H]21.O=C(O)C(F)(F)F | -59.49%
43 | CN1CCC(c2cccc(Cc3ccc(C(F)(F)F)cc3)n2)CC1 | 50.24%
44 | Cc1ccc2cccc(S(=O)(=O)N(C)CC3CCN(C)C3)c2n1 (centres undefined) | 35.25%
45 | c1cncc(-c2nc(C3CC3)ncc2-c2ccnc(N3CCCC3)n2)c1 | -168.7%
46 | CC(C)NC(=O)N1CC[C@@H](N(C)C)[C@@H]1Cc1ccccc1.O=C(O)C(F)(F)F | 14.09%

Row | Compound | Percent Effect
47 | c1ccc(CCCN2CC(n3cccn3)C2)cc1 | -65.67%
48 | COCCN1CCC(NCc2cccc(F)c2)C1 (centres undefined) | -58.84%
49 | COc1ccccc1S(=O)(=O)Nc1cnc(O)cc1C | -22.04%
50 | CC(C)NC(=O)CN1CCN(CC2CCOc3ccccc3C2)CC1 (centres undefined) | -22.48%
51 | COCCn1ccnc1C1CCCN(c2cc(OC)nc(N)n2)C1 (centres undefined) | -62.62%
52 | CC1CCc2[nH]c(=O)c(C(=O)N3CCc4ccccc4C3)cc2C1 (centres undefined) | -106.2%
53 | COc1cc(CN2CCCC23CCN(c2ccccn2)CC3)ccc1F | 1.862%
54 | COc1ccc(CN(C)Cc2cccc(C#N)c2)c(OC)c1 | 25.49%
55 | COc1c(C)cnc(CN2CCC(N(C)C(C)C(N)=O)CC2)c1C (centres undefined) | 77.51%
56 | O=C(Cc1csc(-c2ccco2)n1)N1CCCC1Cn1cccn1 (centres undefined) | -188.1%
57 | CS(=O)(=O)N1C[C@@H]2COC[C@]2(COCC(=O)N2CCCC2)C1 | -14.15%
58 | CCS(=O)(=O)N1CCC2(CN(C(=O)c3cn(C)cn3)C2)C1 | -95.83%
59 | Cc1cccc(CSc2nnc(C)n2CC(N)=O)c1 | -106.3%
60 | Cc1nc(CCN)cc(N2CCOc3ccc(Cl)cc3C2)n1 | 34.3%
61 | Cc1nc(CN2CCCN(Cc3nc4ccccc4o3)CC2)no1 | -14.25%
62 | Cc1cc(C(=O)N2CC(O)CO2)c2cccc(C)c2n1 (centres undefined) | -103.4%
63 | Cc1noc(C)c1CNc1c(N2CCCC2)cccc1N1CCCC1 | -39.5%
64 | COCCCNC(=O)Cn1c(-c2cccc(Cl)c2)nc(C)cc1=O | -51.33%
65 | CC1CCN(Cc2ccc(CNC(=O)c3ccn(C)c(=O)c3)cc2)CC1 | -16.27%
66 | COCCN(c1cc(C)nc2nc(C(F)(F)F)nn12)C1CCCC1 | -69.88%
67 | Cc1cc(CN2CCC(C3CCN(CCc4ccccc4)CC3)C2)[nH]n1 (centres undefined) | 93.56%
68 | C=Cc1ccc(CN2C(=O)C3(CCNCC3)Nc3ccccc32)cc1 | 87.33%
69 | Cc1nc(CSCc2ccc(OCC(F)(F)F)nc2)no1 | -117.9%

Row | Compound | Percent Effect
70 | Cn1cc(CC(=O)N2CCC(Nc3cccnn3)CC2)c2ccccc21 | -27.56%
71 | CCOCC1CN(C(=O)N2CCCC2)Cc2cnn(CC)c21 (centres undefined) | -92.45%
72 | CCc1ccsc1C(=O)N1CCCN(Cc2cnn(CC)c2)CC1 | -131.2%
73 | OC(c1ccccn1)C1CCN(Cc2cc3n(n2)CCCNC3)CC1 (centres undefined) | -111.2%
74 | COCCN1CCC(c2nc3ccc(NC(C)C)cn3n2)CC1.O=C(O)C(F)(F)F | -58.6%
75 | CCc1c(-c2ccccc2)nc2c(c(C)c(C)n2CCN(C)C)c1N | 66.32%
76 | O=C(c1ccc(F)c(F)c1)N1CCC[C@]2(C[C@@H](OCC3CC3)CO2)C1 | -0.7044%
77 | CC(C)CN1CC(C(=O)NCCOc2ccc3c(c2)OCO3)CC1=O (centres undefined) | -115.4%
78 | CN(c1ncccc1CNCc1ncc[nH]1)C1CCCCC1 | 37.42%
79 | CCCNC(=O)CCNC(=O)c1sc2ccc(F)cc2c1C | -59.54%
80 | CN(C)S(=O)(=O)N1CC[C@]2(O)CCN(Cc3cccc(F)c3)C[C@@H]2C1 | 18.33%
81 | CN(C)CCCn1ccnc1C1CCCN(c2ncc(Cl)cc2F)C1 (centres undefined) | 83.94%
82 | CCN(CC)S(=O)(=O)c1ccc(CNC(=O)N2CCC(C#N)CC2)cc1 | -96.87%
83 | O=S(=O)(c1ccc(F)cc1Cl)N1CCCC1c1ccncc1 (centres undefined) | -22.12%
84 | CC(C)(C)OC(=O)NC1CCCN(Cc2cccs2)C1 (centres undefined) | 25.55%
85 | NCC(=O)N1CCCCC1c1ccc(F)cc1 (centres undefined) | 85.19%
86 | O=c1[nH]c(NC2CCCC2)nc2nccc(-c3cccs3)c12 | 55.34%
87 | O=C(CNc1ccccc1Cl)Nc1cc(-n2cnnn2)ccc1F | -95.2%
88 | CCN(CC)CCNC(=O)c1ccc(-n2ccc3ccccc32)s1 | 90.12%
89 | CCOC(C)c1nccn1CCC(=O)Nc1cc(C)on1 (centres undefined) | -31.31%
